The campaign covered roughly 66,000 compounds. About 720 (1.1%) were called active. Rule as the data show it: active = normalised signal below about 0.5; inactive = the rest, inconclusive results apart. This excerpt belongs to a sample that is enriched for actives.
Target: Chromobox protein homolog 7 (Homo sapiens) (UniProt O95931)
Experiment: CBX7 chromodomain binding inhibitors, primary screen, biochemical, AlphaScreen (AID 1224903)
Details: AlphaScreen His6-CBX7 / biotin-H3K27me3 peptide binding, stronger effect = lower value; z-score: measured here: z-score of CBX7 signal

Chromobox protein homolog 7 (Homo sapiens), sequence (O95931 whole entry, looked up): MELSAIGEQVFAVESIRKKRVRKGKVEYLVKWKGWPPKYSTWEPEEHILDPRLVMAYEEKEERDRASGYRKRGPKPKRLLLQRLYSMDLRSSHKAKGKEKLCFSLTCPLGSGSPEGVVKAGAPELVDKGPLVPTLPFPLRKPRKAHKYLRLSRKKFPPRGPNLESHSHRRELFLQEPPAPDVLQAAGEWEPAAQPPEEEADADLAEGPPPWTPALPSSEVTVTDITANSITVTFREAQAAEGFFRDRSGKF

SMILES	normalised signal (fraction of DMSO)	z-score
N#Cc1nc(COc2ccc(Cl)cc2)oc1N1CCCC1	0.728 (inactive)	-11.9
Cc1ccc(-c2nnc(Nc3ccc(OCC(N)=O)cc3)c3ccccc23)cc1S(=O)(=O)NC(C)C	0.723 (inactive)	-5.21
CCc1c(-c2ccccc2)nc2ccccc2c1C(=O)NCC1COc2ccccc2O1 (stereo not drawn)	0.762 (inactive)	-0.941
COc1ccc(OC)c(NC(=O)CCc2c(C)nc3c(c(C)nn3-c3ccc(C)cc3)c2C)c1	0.992 (inactive)	-0.0612
CCNc1cc(Nc2ccccc2)c2c3c(onc13)-c1ccccc1C2=O	0.816 (inactive)	-3.56
Cc1ccc(-c2nc(Nc3ccccc3)sc2C)cc1	0.99 (inactive)	-0.257
CCOC(=O)c1sc(NC(=O)c2ccc(OCC)cc2)nc1-c1ccccc1	0.993 (inactive)	-0.166
COc1ccc(-c2nc(-c3ccc(F)cc3)c(-c3ccc(F)cc3)[nH]2)cc1OC	0.322 (active)	-13.4
COc1ccc(-c2noc(N(C)CC(=O)N3CCN(C)CC3)n2)cc1	1.02 (inactive)	0.593
Nc1nonc1-c1noc(-c2c(F)cccc2F)n1	1.09 (inactive)	0.864
CCCCCC(O)(CCN1CCCCC1)c1ccccc1 (stereo not drawn)	1.09 (inactive)	2.44
CCOC(=O)c1cnc2c(C)cc(C)cc2c1Nc1ccccc1CC	1.15 (inactive)	1.45
CCOc1ccc(-c2nnc(Nc3ccc(C(N)=O)cc3)c3ccccc23)cc1	0.436 (active)	-2.64
Cc1cc(C)cc(OC(C)C(=O)N(Cc2ccc(Cl)cc2)C2CCS(=O)(=O)C2)c1 (stereo not drawn)	0.978 (inactive)	-0.282
O=C(c1ccc(NC2=NC3CS(=O)(=O)CC3S2)cc1)N1CCN(C2CCCCC2)CC1 (stereo not drawn)	1.05 (inactive)	1.03
COc1ccc(Cn2c(=O)c3cccnc3n(Cc3ccc(C)cc3)c2=O)cc1	1.11 (inactive)	1.94
CC(=O)N1CCC(N(C(=O)Nc2ccc(Cl)cc2)C2CCCCCC2)CC1	1.02 (inactive)	0.287
CCN(CCCNC(=O)c1c[nH]c2ccc(S(=O)(=O)N(CC)CC)cc2c1=O)c1cccc(C)c1	0.423 (active)	-6.22
COCCN1Cc2cccc(C(=O)NC3CCCC3)c2C1=O	1.06 (inactive)	0.062
Cc1ccc(-c2nc(-c3ccccc3Cl)no2)cc1	1.16 (inactive)	1.59
COc1ccc(CCNC(=O)c2cn(-c3ccc(Cl)cc3)c(=O)c3ccccc23)cc1OC	1.03 (inactive)	0.92
O=C(Nc1ccc(-c2nc3ccccc3o2)c(O)c1)c1cccc(F)c1	1.11 (inactive)	2.16

SMILES	normalised signal (fraction of DMSO)	z-score
COc1ccc(NC2CC(=O)N(Cc3ccccc3)C2=O)cc1 (stereo not drawn)	1.18 (inactive)	0.412
O=C(CN1C(=O)COc2ccccc21)NCCN1CCc2ccccc2C1	1.06 (inactive)	1.85
COc1ccccc1NC(=O)Cn1ccc2ccccc2c1=O	0.981 (inactive)	-0.168
Cc1ccccc1OCC(O)Cn1c(=N)n(C)c2ccccc21 (stereo not drawn)	1.02 (inactive)	0.641
Cc1ccc(-c2nc3c(C)cccn3c2Nc2ccc3c(c2)OCCO3)cc1	0.63 (inactive)	-13.9
COc1ccc(N2CC(C(=O)Nc3ccc(C(C)C)cc3)CC2=O)cc1 (stereo not drawn)	1.06 (inactive)	0.0758
COc1ccc(-c2nnc(NC(=O)c3ccc(S(=O)(=O)N4CC(C)OC(C)C4)cc3)o2)c(OC)c1 (stereo not drawn)	0.629 (inactive)	-8.38
CCCCN(CC)S(=O)(=O)c1ccc(C(=O)Nc2nnc(-c3ccc(Cl)s3)o2)cc1	1.03 (inactive)	0.687
Cc1ccc(Cn2c(=O)cc(C(=O)NC3CC3)c3ccccc32)cc1	0.912 (inactive)	-0.873
COc1ccc(CCNC(=O)CSc2nc3ccccc3nc2Cc2ccc(F)cc2)cc1OC	0.48 (active)	-8.99
CC1(C)CC(=O)c2cc(OCC(=O)NCCCN3CCCC3)ccc2O1	0.509 (inactive)	-9.7
CCOc1ccc2nc(NC(=O)c3ccc(OC)cc3)sc2c1	1.05 (inactive)	1.46
Cc1ccc(-c2nc3ncccc3o2)cc1NC(=O)c1ccc(Br)cc1	0.923 (inactive)	-0.643
Cc1ccc(Cc2cnc(CN(C)C)c(O)c2)cc1	0.477 (active)	-6.92
CC(C)NC(=O)c1ccc2nc(-c3ccccc3)c(-c3ccccc3)nc2c1	1.07 (inactive)	0.662
COc1cccc(-n2ccnc2SCC(=O)Nc2ccc(Br)cc2)c1	0.458 (active)	-0.719
O=C(O)c1ccc(Nc2nc(-c3ccccc3)c3cc(Br)ccc3n2)cc1	1.05 (inactive)	2.04
Fc1cnc(Nc2ccc(Cl)cc2)nc1Nc1ccc(Cl)cc1	1.05 (inactive)	0.523
COc1cccc(C(=O)Nc2ccc3oc(-c4ccccc4)nc3c2)c1	1.16 (inactive)	2.43
Cc1ccc(OCC(=O)Nc2ccc(S(=O)(=O)Nc3nccs3)cc2)c(Br)c1	1 (inactive)	0.0983
COc1ccc(-c2[nH]c(-c3ccc(C)cc3)nc2SCC(=O)Nc2ccc(F)cc2)cc1OC	0.756 (inactive)	-11.6
Cc1ccc(C(C)C)c(OCc2nnc(NC(=O)c3ccc(Br)cc3)s2)c1	1.06 (inactive)	0.262

— PubChem BioAssay AID1224903 (Bradner/Qi Labs at DFCI, 2016)
